From PubChem
KKLEB cytotox – counter-screen for CF NF-kB inhibitors: cytotoxicity; hit rate 0.36% among 360,000; KKLEB CF airway cells viability, ATPlite luminescence, overnight; stronger effect = lower value; cells stimulated with P. aeruginosa culture filtrate; activity change (cytotoxicity), % at 5 µM;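 active = corrected activity change at or below -50% at 5 µM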
HSP90 inh – inhibitors of HSP90 luciferase refolding in rabbit reticulocyte lysate | luciferase refolding luminescence, 3 h | AID 1789 | hit rate 0.91% among 290,000 | inhibition, % at 5.6 µM;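 active = inhibition above the screen-wide mean plus 3 SD, computed separately per campaign, cut at about 16% in these data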;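 note: 0% = DMSO wells and 100% = 60 µM geldanamycin wells; inhibitors lower the luminescence because luciferase stays unfolded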
Peg3 promoter – Peg3 promoter activity inhibition; inhibition, % at 20 µM; AID 588405; HeLa PEG-Prom luciferase reporter, luminescence, overnight; hit rate 1.7% among 360,000;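 active = inhibition of at least 50% at 20 µM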
LGR2 inh – inhibitors of bursicon-induced Drosophila LGR2 receptor cAMP signaling. HEK293 LGR2, CRE-luciferase, bursicon-stimulated, 4 h. inhibition, % at 9.99 µM. hit rate 0.35% among 380,000. AID 720647;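 active = drop in luminescence signal, shown as inhibition above about 50% in the replicate tests, limit read from the data, passing the limit was not always enough; inconclusive = probably only some replicates passing the limit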;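 note: agonist challenge used bursicon conditioned medium at about half maximal strength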
CF NFkB block – inhibitors of cystic fibrosis induced NF-kB; hit rate 0.86% among 360,000; KKLEB NF-kB-GFP reporter, PAF-induced, GFP fluorescence overnight; AID 588850; inhibition, % at 5 µM;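 active = at least 50% inhibition at 5 µM, scaled per plate between neutral and stimulator controls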;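 note: PAF is a Pseudomonas aeruginosa culture filtrate used as stimulus; plate controls were PAF-stimulated DMSO wells for no effect and unstimulated DMSO wells for full effect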
Mdm2-MdmX inh – human Mdm2/MdmX binding inhibition; O15151+Q00987; SaOS-2 split-luciferase Mdm2/MdmX complementation, luminescence; inhibition, % at 8 µM; hit rate 3% among 330,000;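 active = inhibition of at least 50% at 8 µM in the primary screen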
Target sequence (O15151 whole entry, looked up): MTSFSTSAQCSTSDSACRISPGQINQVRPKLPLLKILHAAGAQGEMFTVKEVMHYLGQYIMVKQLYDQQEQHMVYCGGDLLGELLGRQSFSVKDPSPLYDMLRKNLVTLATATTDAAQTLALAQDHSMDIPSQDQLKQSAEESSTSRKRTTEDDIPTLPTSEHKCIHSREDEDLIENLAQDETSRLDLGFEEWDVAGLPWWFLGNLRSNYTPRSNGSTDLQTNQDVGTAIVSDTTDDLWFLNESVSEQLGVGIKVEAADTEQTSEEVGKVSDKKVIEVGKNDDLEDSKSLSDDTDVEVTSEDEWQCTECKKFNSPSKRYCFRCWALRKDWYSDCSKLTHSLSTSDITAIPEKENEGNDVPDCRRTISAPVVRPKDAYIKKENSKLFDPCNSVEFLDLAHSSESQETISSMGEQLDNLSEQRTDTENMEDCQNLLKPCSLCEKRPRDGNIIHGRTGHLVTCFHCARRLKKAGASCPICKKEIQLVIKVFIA
Target sequence (Q00987 whole entry, looked up): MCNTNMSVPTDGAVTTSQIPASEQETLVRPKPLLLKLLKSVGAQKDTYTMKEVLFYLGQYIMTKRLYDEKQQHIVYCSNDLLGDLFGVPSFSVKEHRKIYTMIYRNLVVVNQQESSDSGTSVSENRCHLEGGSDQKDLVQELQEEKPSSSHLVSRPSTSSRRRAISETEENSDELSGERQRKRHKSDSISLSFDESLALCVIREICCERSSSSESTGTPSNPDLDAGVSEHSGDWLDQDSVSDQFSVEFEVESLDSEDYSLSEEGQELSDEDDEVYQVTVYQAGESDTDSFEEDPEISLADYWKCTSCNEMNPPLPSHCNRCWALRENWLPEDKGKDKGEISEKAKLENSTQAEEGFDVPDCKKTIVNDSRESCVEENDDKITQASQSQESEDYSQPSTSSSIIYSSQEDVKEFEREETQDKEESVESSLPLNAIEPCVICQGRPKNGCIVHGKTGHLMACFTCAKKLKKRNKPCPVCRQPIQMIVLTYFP
HSP90 inh confirm – HSP90 inhibition, confirmation assay. hit rate 64% among 2,300. inhibition, % at 5.9 µM. rabbit reticulocyte lysate, luciferase refolding luminescence, 3 h. AID 1846. shares compounds with HSP90 inh; in the data active = inhibition above about 18%;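 note: 0% = vehicle wells and 100% = reference inhibitor wells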
FLuc counter – firefly luciferase inhibition, HSP90 counter-screen | shares compounds with HSP90 inh | purified native firefly luciferase, luminescence | inhibition, % at 5.9 µM | hit rate 48% among 2,300;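 active = inhibition above the mean inhibition of all tested sample wells plus 3 SD, cut at about 10% in these data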;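 note: 0% = DMSO with luciferase and 100% = wells lacking luciferase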
Starred values were filed as active, the others as inactive; ? = inconclusive; nt = no result shown. Shown are actives, neighbours in structure and some others; about 3.6% of the full set was active somewhere.

SMILES	KKLEB cytotox	HSP90 inh	Peg3 promoter	LGR2 inh	CF NFkB block	Mdm2-MdmX inh	HSP90 inh confirm	FLuc counter
O=c1oc2ccc(Br)cc2cc1-c1nc2ccccc2o1	12.6	1.8	-31.5	-25.3	-21.3	-0.2	nt	nt
O=C(C[C@@H]1C[C@@H]2c3cc(NC(=O)NC4CCCC4)ccc3O[C@@H]2[C@@H](CO)O1)NCc1ccc(-c2ccccc2)cc1	nt	nt	nt	6.8	nt	nt	nt	nt
Nc1nc(SCc2ccc(Cl)cc2Cl)n[nH]1	14.8	-5.4	-129.2	-18.8	-22.8	3.8	nt	nt
Cc1ccc2[nH]c(=O)c(COC(=O)C3CCCCC3)cc2c1	-2.2	43.8*	-17.0	-12.7	1.1	17.4	-0.6	-16.1
Cc1ccc(C(=O)Nc2cccc(C(=O)O)c2)cc1	nt	82.5*	nt	nt	nt	8.7	87.9*	83.2*
C=CC[C@H](CC(=O)N(CCO)Cc1ccccc1)C(=O)N[C@@H](COC(=O)[C@H](CC=C)CC(=O)OC(C)(C)C)Cc1c[nH]c2ccccc12	-10.3	nt	22.3	25.6	19.0	22.8	nt	nt
Cc1ccc(S(=O)(=O)N(C)C[C@H]2Oc3c(NC(=O)c4cc(C)nn4C)cccc3C(=O)N([C@H](C)CO)C[C@H]2C)cc1	nt	nt	nt	-1.9	nt	nt	nt	nt
C/C(=N\Nc1ccc(Cl)c(C(=O)O)c1)c1ccc(N2CCOCC2)cc1	-5.5	17.6*	-102.5	-46.0	11.2	6.2	9.4	-4.2
N/C(=N\OC(=O)c1cccc(Cl)c1)c1ccccn1	-4.5	34.3*	19.6	73.4*	-38.9	-82.1	30.9*	76.4*
CCOC(=O)/C(C#N)=C/c1c(Oc2cccc(C)c2)nc2ccccn2c1=O	-7.7	29.4*	8.6	0.0	-4.4	15.0	-5.1	-7.3
CC(=O)c1ccc(Nc2nc(C(N)CCc3ccccc3)cs2)cc1 (configuration not stated)	-18.1	nt	16.7	2.2	-5.8	nt	nt	nt
COc1ccc2c3c([nH]c2c1)[C@@H](CO)N(C(=O)CN(C)C)CC31CN(CC2CCOCC2)C1	nt	nt	nt	0.9	nt	nt	nt	nt
Nc1cccc(-c2cc3ccccc3oc2=O)c1	1.4	44.4*	-60.8	-127.2	2.4	25.5	34.9*	-16.4
c1csc(-c2ccc(N3CCOCC3)nn2)c1	-6.4	27.6*	-58.2	17.8	-13.9	-28.4	33.8*	16.6*
Clc1ncccc1-c1nnn(-c2ccccc2)n1	-17.6	20.8*	-405.8	-2.8	-3.5	-151.0	17.2*	2.7
COCC(=O)N1[C@H](C#N)[C@@H](c2ccccc2-c2ccc(C)cc2)[C@@H]1CO	nt	nt	nt	-2.1	nt	nt	nt	nt
O=C(NC1CCCCC1)NC1(C(=O)NCCCN2CCOCC2)CCCCC1	-2.5	27.0*	4.9	nt	3.4	6.1	-1.2	-3.3
CC(C)CC1C(C#N)=C(N)Oc2n[nH]c(-c3cccs3)c21 (configuration not stated)	-0.6	18.5*	14.8	nt	-3.0	4.9	-7.2	1.2
C[C@H]1CN([C@@H](C)CO)C(=O)Cc2cc(NC(=O)C3CCCCC3)ccc2O[C@H]1CN(C)Cc1ccc2c(c1)OCO2	nt	nt	nt	2.2	nt	nt	nt	nt
Clc1ccc2nc(N3CCCCC3)[nH]c2c1	-2.8	-0.1	-242.6	-10.4	-6.5	-175.4	nt	nt
Nc1nc2ccccc2n1C(=O)c1ccccc1	-12.8	26.6*	-28.4	32.6	-12.1	-63.4	58.5*	41.8*
COc1ccccc1C(=O)O/N=C(\N)c1ccccn1	-7.5	28.4*	-133.8	?	-6.2	37.9	1.7	3.6
CC(C)Oc1ccc(/C(O)=C2/C(=O)C(=O)N(Cc3cccnc3)C2c2ccco2)cc1 (configuration not stated)	1.1	20.5*	-96.5	nt	16.7	15.5	2.9	15.0*
COc1cccc(/C=N/NC(=O)CNC(=O)c2ccc3c(c2)OCCO3)c1O	11.6	2.6	28.2	-2.1	-0.2	20.3	nt	nt
C[C@H](CO)N1C[C@H](C)[C@@H](CN(C)CC2CCCCC2)Oc2ccc(NS(=O)(=O)c3ccccc3)cc2C1=O	nt	nt	nt	7.1	nt	nt	nt	nt
SMILES	KKLEB cytotox	HSP90 inh	Peg3 promoter	LGR2 inh	CF NFkB block	Mdm2-MdmX inh	HSP90 inh confirm	FLuc counter
C[C@H]1CN([C@@H](C)CO)C(=O)c2cc(C#CC3(O)CCCC3)cnc2O[C@H]1CN(C)Cc1ccccn1	nt	nt	nt	2.4	nt	nt	nt	nt
CC(C)c1ccc(NCCC(=O)c2cccs2)cc1	-5.3	28.8*	-357.3	-60.2	4.0	3.3	34.8*	-8.6
Cc1ccc(C(=O)COC(=O)c2cnccn2)cc1	7.0	-0.9	8.6	nt	-7.7	26.7	nt	nt
Cc1c(-c2ccccn2)c(=O)[nH]n1-c1ccc(F)cc1	12.5	21.7*	-106.9	29.9	-20.1	-23.4	29.6*	4.6
COc1ccc2nc(-c3ccccn3)[nH]c2c1	0.9	4.3	-149.4	-11.4	-1.3	-23.9	nt	nt
CCCCn1c(NC(=O)c2ccc(Br)o2)c(S(=O)(=O)c2ccccc2)c2nc3ccccc3nc21	-2.5	33.9*	30.8	nt	27.8	20.1	2.8	-5.5
c1ccc2ncc(-n3ccnc3)cc2c1	-5.8	nt	-22.4	-1.4	9.1	nt	nt	nt
COc1cccc(CNC(=O)C2=C(C)C(=O)OC23CCC(C)CC3)c1 (configuration not stated)	-4.5	34.9*	4.8	nt	10.6	-13.9	-2.0	-3.8
Cc1ccc(C(=O)Nc2ccc(C(=O)O)cc2NC(=O)c2ccc(C)cc2)cc1	-9.3	60.3*	-38.2	6.7	-8.4	-4.6	55.1*	36.8*
COCC#Cc1ccc2c(c1)O[C@H](CN(C)C(=O)C1CC1)[C@@H](C)CN([C@H](C)CO)S2(=O)=O	nt	nt	nt	-1.7	nt	nt	nt	nt
O=C(CS(=O)(=O)c1ccccc1)Nc1nc(-c2ccc(F)cc2)cs1	-0.1	-6.9	-31.3	8.1	7.7	0.7	nt	nt
NNC(=O)c1c(O)c2cccc3c2n(c1=O)CCC3	1.0	18.7*	1.6	-4.0	-2.9	15.7	2.8	-4.6
CO[C@H]1CN(C)C(=O)c2ccc(NC(=O)C3CCOCC3)cc2OC[C@@H](C)N(C)C[C@H]1C	nt	nt	nt	20.6	nt	nt	nt	nt
C[C@@H]1CN([C@H](C)CO)C(=O)c2cc(/C=C/c3ccccc3)cnc2O[C@@H]1CN(C)C(=O)c1ccc2c(c1)OCO2	nt	nt	nt	-10.7	nt	nt	nt	nt
CCC(=O)N(C)C[C@@H]1Oc2cc(C#CC(C)C)ccc2S(=O)(=O)N([C@@H](C)CO)C[C@@H]1C	nt	nt	nt	-6.0	nt	nt	nt	nt
Cc1csc(NC(=O)C2COc3ccccc3O2)n1 (configuration not stated)	1.8	46.0*	-19.3	nt	-9.9	-20.3	62.6*	56.0*
O=C(C[C@@H]1CC[C@H](NS(=O)(=O)c2ccccc2)[C@@H](CO)O1)NCc1ccccc1F	nt	nt	nt	11.6	nt	nt	nt	nt
C[C@@H]1CN([C@H](C)CO)C(=O)Cc2cc(NC(=O)C3CCCCC3)ccc2O[C@H]1CN(C)C(=O)Nc1ccccc1	nt	nt	nt	13.8	nt	nt	nt	nt
Cn1cnc(CCNC(=O)C[C@@H]2CC[C@H]3[C@@H](COC[C@@H](O)CN3C(=O)Nc3ccccc3)O2)c1	nt	nt	nt	-11.4	nt	nt	nt	nt
CCC(=O)Nc1nnc(Sc2ccc(N(C)C)cc2)s1	-1.8	-2.6	-0.8	2.5	8.2	15.6	nt	nt
